This passage reports growth results from PubChem BioAssay (NCI).

Assay in all cases: NCI-60 one-dose screen, 48 h (100 = growth as untreated, 0 = no growth, -100 = all killed)
Holding throughout (conditions): 10 µM unless noted

For assay [1], the system named is NCI-H226 lung.
Assay [2] deals with NCI-H322M lung.
Assay [3] concerns HOP-62 NSCLC.
The test system of assay [4] is NCI-H460 lung.
The subject of assay [5] is HOP-92 NSCLC.
For assay [6], the system named is NCI-H522 lung.
Assay [7] relates to A549/ATCC NSCLC.
The test system of assay [8] is 786-0 renal.
Assay [9] relates to COLO 205 colon.
Assay [10] concerns DU-145 prostate.
Assay [11] relates to K-562 leukemia.
For assay [12], the system named is MALME-3M melanoma.
Assay [13] has as its system MDA-MB-231 breast.
In assay [14] the test system is RXF 393 renal.
Assay [15] has as its system SF-268 CNS.
The test system of assay [16] is SF-539 CNS.
For assay [17], the system named is UACC-257 melanoma.
In assay [18] the test system is M14 melanoma.
Assay [19] has as its system SF-295 CNS.

Compounds without any hit were thinned out: in the full panel of roughly 83,000, 20% have a hit.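 Assay: single dose, 48 h. Readout: percent growth (0 = no net growth; negative = cell death). Active: <10.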 Unmarked numbers belong to inactive results. Active and inactive are the calls of the source.

Consider `O=c1c2sc3ncccc3c2nnn1-c1ccccc1`, for which the growth in assay [1] was 100%; in assay [2], 114%; in assay [3], 105%; in [4], 106%; in assay [5], 97.5%; in assay [6] it was 111%. Further, the growth is 102% in assay [7]; 100% in [8]; 114% in assay [9]; 115% in [10]; 93.3% in assay [11]; 105% in assay [12]. For the same compound, the growth in [13] was 97.2%; in assay [14], 101%; in [15] it was 102%; in assay [16], 102%; in assay [17] it was 102%; in assay [18] it was 108%.
Consider `COc1ccc(-n2c(=S)sc3c(Cl)nc(C)nc32)c(OC)c1`, for which the growth in assay [1] is 100%; in [2], 61.9%; in assay [3], 90%; in assay [4] it was 3.2% (active); in [5] it was 54.2%; in [6], 20.8%. Besides, the growth in assay [8] is 75.3%; in [9], 61.1%; in assay [10] it was 6.39% (active); in assay [11], 2.62% (active); in [12], 80.2%; in [13] it was -14.9% (active). For the same compound, the growth in assay [14] is 42.6%; in assay [15] it was 4.67% (active); in assay [19] it was 85.1%; in [16] it was 20%; in assay [17], 77.9%; in assay [18] it was -18.8% (active).
For the compound `CCCCCCCC[C@@H](O)CC(=O)N[C@@H](CC(N)=O)C(=O)N[C@@H](CCC(N)=O)C(=O)N[C@@H](CC(=O)c1cc(C)cc(O)c1C(=O)c1c(O)cccc1O)CC(C)C`, the growth is 89.1% in [1]; 86.8% in [2]; 6.71% (active) in assay [3]; 23.4% in [4]; -17.8% (active) in [5]; -22.5% (active) in assay [6]. The growth is 60.1% in assay [7]; 11.6% in [8]; 13.5% in [9]; 54% in assay [10]; 23.8% in assay [11]; 51.3% in assay [12]. The growth in [13] was 12.1%; in assay [14] it was -49.5% (active); in assay [15], 9.65% (active); in [19] it was 21%; in [16], -5.78% (active); in [17], 14.9%. Also, the growth in assay [18] is -12.3% (active).
`N#Cc1c(Nc2ccccc2)nc2n(c1=O)-c1ccccc1Sc1ccccc1-2`: the growth was 84.4% in [1]; 90.7% in assay [2]; 98.8% in assay [3]; 58.7% in [5]; 75.2% in [6]; 78.8% in [7]. In addition, the growth in assay [8] is 90.2%; in [9], 84.1%; in [10] it was 90%; in [11], 57.6%; in [13], 63.7%; in assay [14], 82.2%. Moreover, the growth is 85.3% in assay [15]; 84% in [19]; 84.4% in [16]; 105% in assay [17]; 95.1% in assay [18].
Take `COc1ccc(Nc2nn3c(-c4ccccc4)cc(-c4ccccc4)nc3c2C(N)=O)c(OC)c1`: the growth is 46.4% in assay [1]; 61.4% in assay [2]; 47.3% in assay [3]; 70.9% in assay [5]; 34.8% in assay [6]; 24% in [7]. For the same compound, the growth in [8] is 67.6%; in [9] it was 53.2%; in assay [10], 38.2%; in assay [11] it was 58.1%; in assay [12], 44.7%; in [13], 29.3%. For the same compound, the growth in assay [14] is 84.7%; in assay [15], 53.4%; in assay [19], 37.5%; in assay [16], 13.4%; in [17], 62.4%; in assay [18] it was 51.3%.
Turning to `O=C(O)/C=C/C(=O)c1ccc(Cl)cc1`, the growth in assay [1] was 113%; in [2], 104%; in [3], 112%; in [4] it was 112%; in assay [5], 119%; in [6], 80.4%. The growth in [7] was 95.3%; in assay [8] it was 105%; in [9] it was 120%; in assay [10] it was 109%; in assay [12] it was 110%; in assay [13], 122%. Besides, the growth is 125% in assay [14]; 96.6% in assay [15]; 123% in [19]; 107% in assay [16]; 93.2% in assay [17]; 101% in [18].
As to `Cc1cc(N/N=C/c2nc(-c3ccccc3)oc2C)c2cc(Br)ccc2n1`, the growth was 88.3% in assay [1]; 94.3% in assay [2]; 87.5% in assay [3]; 73.6% in assay [4]; 71.9% in assay [5]; 80.6% in assay [6]. Also, the growth in [7] is 87%; in [8], 86.7%; in assay [9] it was 85.6%; in assay [10], 91.3%; in [11], 21.9%; in assay [12], 95.2%. For the same compound, the growth is 53.5% in [13]; 102% in assay [14]; 95% in assay [15]; 95% in assay [19]; 75.2% in [16]; 102% in assay [17]. Besides, the growth in [18] is 91.6%.
Regarding `CC(C)(C)n1cc(-c2ccnc(NCCCNS(=O)(=O)c3ccc(F)cc3)c2)c(-c2cccc(O)c2)n1`, the growth in [1] is 51.2%; in assay [2] it was 60.5%; in [3] it was 74%; in [4], 18.3%; in assay [5] it was 60.3%; in [6] it was 39.1%. The growth in assay [7] was 40%; in assay [8], 22.6%; in assay [9], 13%; in assay [10] it was 63.4%; in assay [11], 9.04% (active); in assay [12], 38.1%. Besides, the growth in [13] was 33.2%; in assay [14] it was 38.7%; in [15] it was 51.4%; in [19], 26.8%; in assay [16] it was 28.4%; in assay [17], 50.1%. Further, the growth in [18] was 29%.
